In PubChem BioAssay (EPA / NIEHS):
Active and inactive are the calls of the source. The calls were made as follows: active = hit-call score of the fitted dose curve at least 0.9, where 1 is the maximum; inactive = score below 0.9.

assay: ATG_Oct_MLP_CIS: Attagene CIS-FACTORIAL HepG2 Assay for human Octamer-Binding Transcription Factor (Oct) (AID 2282993); conditions: HepG2 Attagene cis-factorial Oct reporter, mRNA; actives raise or lower the signal
Method: ATG_CIS is a cell-based, multiplexed-readout assay that uses HepG2, a human liver cell line, with measurements taken at 24 hours after chemical dosing in a 24-well plate.ATG_Oct_MLP_CIS is one of 52 assay component(s) measured or calculated from the ATG_CIS assay. It is designed to make measurements of mRNA induction, a form of inducible reporter, as detected with fluorescence intensity signals by Reverse transcription polymerase chain reaction (RT-PCR) and Capillary electrophoresis technology.Data from the assay component ATG_Oct_MLP_CIS was analyzed into 1 assay endpoint. This assay endpoint, ATG_Oct_MLP_CIS, was analyzed with bidirectional fitting relative to DMSO as the negative control and baseline of activity. Using a type of inducible reporter, measures of mRNA for gain or loss-of-signal activity can be used to understand the reporter gene at the transcription factor-level as they relate to the gene POU2F1. Furthermore, this assay endpoint can be referred to as a primary readout, because this assay has produced multiple assay endpoints where this one serves a reporter gene function. To generalize the intended target to other relatable targets, this assay endpoint is annotated to the dna binding intended target family, where the subfamily is POU domain protein.
Human liver HepG2 cells are transiently transfected with multiple reporter transcription units (MRTUs) in 6-well plates using FuGene 6 reagent (Roche; 3 ml FuGene/1 mg DNA). The MRTU constructs are regulated by a cis-regulating element (promoter). […] A major difference between the CIS and TRANS system is that in CIS activities of endogenous TFs are measured, whereas the TRANS assay evaluates changes in activities of exogenous, chimeric NR-Gal4 proteins. […] At the end of 24 hour incubation, total RNA was isolated using TriZol reagent (Invitrogen). The isolated RNA is then reverse-transcribed using oligo(dT) primer and Mo-MLV reverse transcriptase (Invitrogen) with DNAse I (Ambion) treatment for 30 min. The one-tenth of the produced cDNA was amplified by PCR using Taq DNA polymerase (Invitrogen) and two reporter sequence-specific primers. The PCR products were fluorescently labeled by primer extension with 6-arboxyfluorescein (6-FAM) 5'-labeled reporter sequence-specific primer (2 min at 95 C, 20 s at 68 C and 10 min at 72 C) and these products were digested with 5U of HpaI (New England Biolabs) for 2h at 37 C. The fragments were purified using Qiaquick PCR columns (Qiagen), analyzed on an ABI 3130xL genetic analyzer (Applied Biosystems) with peak positions identified by using a set of X-rhodamine (ROX)-labeled MapMarker1000 molecular weight standards (BioVentures). The raw capillary electrophoresis data was processed using Attagraph software (Attagene).

outcome, inactive:
CCCCCCCCCCN
CC[C@]12CCCN3CCc4c(n(c5ccccc45)[C@@](O)(C(=O)OC)C1)[C@@H]32
CC1CCC(C(C)(C)O)CC1 (stereo not given)
O=C1O[C@@H]2[C@@H](O)[C@H](O)O[C@@H]2[C@H]1O
O=Cc1ccc(Cl)c([N+](=O)[O-])c1
CC(CC(C)(C)C)CC(C)(C)CC(C)(C)C (stereo not given)
COCCCOc1ccnc(CS(=O)c2nc3ccccc3[nH]2)c1C (stereo not given)
CCOC(=O)c1ccccc1OC
CC1CCC2CC1C2(C)C (stereo not given)
S=C(S)NCCNC(=S)S
O=C1OC2(c3cc(Br)c(O)c(Br)c3Oc3c2cc(Br)c(O)c3Br)c2c(Cl)c(Cl)c(Cl)c(Cl)c21
CC(=O)Nc1ccc(C)cc1C
NCCOCCO
N#Cc1ccccc1
ClCCCl
CC1(C)[C@H](C(=O)OCc2cccc(Oc3ccccc3)c2)[C@@H]1C=C(Cl)Cl
CCCOCC(C)O (stereo not given)
Nc1cc([N+](=O)[O-])ccc1Cl
O=C1NC(=O)c2ccccc21
CO[Si](CCCn1c(=O)n(CCC[Si](OC)(OC)OC)c(=O)n(CCC[Si](OC)(OC)OC)c1=O)(OC)OC
COc1c(Cl)c(Cl)c(Cl)c(Cl)c1Cl
CCC(=O)/C=C/C1C(C)=CCCC1(C)C (stereo not given)
COC(C(=O)O)c1ccccc1 (stereo not given)
O=C[C@H](O)[C@H](O)[C@H](O)CO
COC(=O)Cc1cccc2ccccc12
CCCCCCCCCCCCCCCCCC(=O)OCC(CC)CCCC (stereo not given)
CCCCCCOC(=O)CC
O=CCCc1ccccc1
CCC(C(=O)NC(N)=O)c1ccccc1 (stereo not given)
CC(C)(C#N)c1cc(Cn2cncn2)cc(C(C)(C)C#N)c1
Cc1ccc(C(C)C)cc1O
O=C(O)CCSCCC(=O)O
CNC(=O)Oc1ccc2c(c1)[C@]1(C)CCN(C)[C@@H]1N2C
CCCCNC(=O)NS(=O)(=O)c1ccc(N)cc1
C=COCCOCCOCCOC=C
Nc1ccc(F)c([N+](=O)[O-])c1
Cc1ccc2ccccc2n1
OCCOc1cccc(OCCO)c1

AC50, active:
N#Cc1nc(Cl)c(Cl)c(Cl)c1Cl 2.54 µM
C=CC(=O)OCCn1c(=O)n(CCOC(=O)C=C)c(=O)n(CCOC(=O)C=C)c1=O 8.38 µM
